This is part of a sample that, as a whole, favours compounds with a hit. Of some 83,000 tested, about 20% had one in any assay.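 The test compound was applied at a single concentration to cells in 96-well plates for 48 hours, and percent growth was recorded.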 Values without a mark were called inactive. The source made the active and inactive calls. The calls were made as follows: active = growth percent below 10; inactive = the rest.
The molecules below were run on MDA-MB-468 breast (assay: NCI-60 one-dose screen, 48 h (100 = growth as untreated, 0 = no growth, -100 = all killed)). Conditions: 10 µM unless noted.
With `CS(=O)(=O)N1CCN(Cc2cc3nc(-c4cccc5[nH]ncc45)nc(N4CCOCC4)c3s2)CC1` (tested in a mixture with another compound) the growth was -47.9% (active). For `NC1CCC(Nc2nc(NCc3ccc(-c4ccccc4O)nc3)c3ncn(C4CCCC4)c3n2)CC1` (configuration not stated), the growth was -73.7% (active). In the case of `CC(C)=CCc1c2c(c(O)c3c1O[C@]14C(=C[C@@H]5C[C@H]1C(C)(C)O[C@@]4(C/C=C(/C)C(=O)O)C5=O)C3=O)CC(O)C(C)(C)O2` (some centres not stated), the growth is reported as -55.7% (active). With `Cn1cc(-c2nn3cc(-c4ccncc4)nc3s2)c2cc(Cl)ccc21` the growth was 64.8%. With `CN1C(=O)/C(=C\c2nc([P+](c3ccccc3)(c3ccccc3)c3ccccc3)c(N3CCOCC3)o2)SC1=S` the growth was 10.1%. With `Nc1nc(N)c2c(n1)NC(c1ccc(Cl)cc1)CC(c1ccc(Nc3nc(NCCO)nc(Nc4ccc(Cl)cc4)n3)cc1)=N2` (configuration not stated) the growth was -29% (active). For `CC(=O)c1cccs1`, the growth was 105%. Work on `CCCCCCCCc1cc(Cl)c(O)c(Cl)c1` yielded a growth of 119%. `CCCc1cc(NC)nc(S(=O)(=O)CC)n1` showed a growth of 119%. `O=c1[nH]c(=S)[nH]n1C(=S)n1[nH]c(=S)[nH]c1=O` gave a growth of 92.5%. In the case of `COc1ccc(Cc2nn(CC(=O)N/N=C/c3ccc(Cl)cc3)c(=O)c3c(C)noc23)cc1`, the growth is reported as 80.4%. In the case of `COc1ccc(-c2cnnn2-c2nonc2-n2cccc2)cc1`, the growth is reported as 4.28% (active). With `O=C(N/N=C/c1c(Cl)cccc1Cl)c1cccc(Nc2ccnc(C(F)(F)F)c2)c1` the growth was 67.6%. `O=C(CCn1c[n+](CC(=O)c2ccc(-c3ccccc3)cc2)c2ccccc21)Nc1cccc2cccnc12` was tested, and the growth was -31.2% (active). For `O=C1CC[C@@H](C(=O)N[C@H]2CSSC[C@@H](C(=O)NCCc3ccccc3)NC(=O)[C@H](Cc3ccccc3)NC(=O)[C@@H]3CCCN3C(=O)[C@@H]3CCCN3C2=O)N1`, the growth was 90.2%. For `COc1ccc(/C=C(\C#N)c2cc(OC)c(OC)c(OC)c2)cc1`, the growth was -10.8% (active). Work on `O=C1C=C(C(O)c2ccc(O)cc2)C(=O)c2ccccc21` (configuration not stated) yielded a growth of 111%. Work on `Clc1nc(N2CCC[N+]3(CC2)CC[N+]2(CCCNCC2)CC3)nc(N2CCC[N+]3(CC2)CC[N+]2(CCCNCC2)CC3)n1` (configuration not stated) yielded a growth of 65.8%. `COc1ccc(-c2c(-c3nc4ccc(N5CCOCC5)cc4[nH]3)[nH]c(C)c2C(C)=O)cc1` showed a growth of 23.1%. `CN(C)c1ncnc2c1nnn2C1OC(CO)C(O)C1O` (configuration not stated) was tested, and the growth was -26.5% (active). `OCc1ccccc1F` gave a growth of 72.9%. `CCCNC(=S)N/N=C(\C)c1ccccn1` was tested, and the growth was -26.3% (active). Work on `CCN(C(=O)N1CCN(c2cc3c(cc2F)c(=O)c(C(=O)O)cn3C2CC2)CC1)c1nc(-c2ccccc2)cs1` yielded a growth of 13%. For `N=C(N)c1ccc(-c2ccc(-c3ccccc3)o2)nc1`, the growth was 59.9%. `CN(C)CCC(=O)c1ccc([N+](=O)[O-])cc1` was tested, and the growth was 86.5%. Molecule `CCOC(=O)CSc1nnc(-c2cc3c([nH]c4ccccc43)c(-c3cccc(O)c3)n2)n1-c1ccc(C)cc1` has a growth of 27.2%. With `O=C1/C(=C/c2ccc(F)cc2)Sc2c(Br)cccc21` the growth was 84.1%. For `O=[N+]([O-])c1ccc(SSc2ccc([N+](=O)[O-])cc2Cl)c(Cl)c1`, the growth was 74.6%. `CCN(CC)CCCC(Cc1ccccc1)Nc1c2ccc(Cl)cc2nc2ccc(OC)cc12` (configuration not stated) was tested, and the growth was -72.3% (active). With `Nc1[nH]c(=S)nc2oc(-c3ccccc3)c(-c3ccccc3)c12` the growth was 98.8%. Molecule `COc1cc(-c2cc(-c3cc(OC)c(OC)c(OC)c3)nc3nc(N)[nH]c(=O)c23)ccc1Oc1ccnc2cc(Cl)ccc12` has a growth of 15.9%. `CCCCCC(CCCCC)C(=O)O` showed a growth of 116%. `CS(=O)(=O)c1nccc(-c2c(-c3cccc(O)c3)nc3sccn23)n1` showed a growth of 60.1%. `S=C=NP1(N=C=S)=NP(N=C=S)(N=C=S)=NP(N=C=S)(N=C=S)=NP(N=C=S)(N=C=S)=N1` (configuration not stated) gave a growth of 107%. In the case of `COc1ccc(-c2c(C#N)cnc(N)c2-c2nc3cc(C)c(C)cc3[nH]2)cc1`, the growth is reported as 57.9%. Work on `COc1ccc(/C=C/C(=O)N2CCC(O)CC2)cc1OC1CCCC1` yielded a growth of 114%. `C[C@H](NC(=O)c1c(N)nn2cccnc12)c1cc2cccc(C#Cc3cnn(C)c3)c2c(=O)n1-c1ccccc1` was tested, and the growth was -21.2% (active).
